Screens deposited in PubChem BioAssay by Broad Institute.
NSD2 inh – blocks human histone methyltransferase NSD2; O96028; NSD2 peptide methylation, AlphaScreen, 120 min; inhibition, % at 12.5 µM; 310,000 compounds, 0.54% hits; AID 743445; in the data active = inhibition above about 50%
N-glyco inh – blocks N-linked glycosylation in D54 reporter cells; 360,000 compounds, 0.23% hits; AID 588692; reporter increase, % at 12.5 µM; D54 ERlucT glycosylation luciferase reporter, 24 h; percent of 100 nM tunicamycin response;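 active = mean luciferase reporter signal, scaled so untreated is 0 and the glycosylation-blocking control 100, at or above a set limit in every replicate; inconclusive = mean reaches the limit but not every replicate does; inactive = mean below the limit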;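 note: luciferase carries N-glycosylation sites so blocking glycosylation raises the light; 0% = median of neutral control wells and 100% = median of 100 nM tunicamycin wells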
ALR inh – blocks human ALR sulfhydryl oxidase activity; purified ALR, DTT oxidation, H2O2 HRP-luminol luminescence; P55789; 290,000 compounds, 3.8% hits; AID 485317; inhibition, % (no concentration beside the values);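 active = mean replicate inhibition above about 79%, with every replicate also reaching it, limit read from the data; inconclusive = only one of the two criteria met; inactive = mean below limit and not every replicate reaching it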
Target sequence (P55789 whole entry, looked up): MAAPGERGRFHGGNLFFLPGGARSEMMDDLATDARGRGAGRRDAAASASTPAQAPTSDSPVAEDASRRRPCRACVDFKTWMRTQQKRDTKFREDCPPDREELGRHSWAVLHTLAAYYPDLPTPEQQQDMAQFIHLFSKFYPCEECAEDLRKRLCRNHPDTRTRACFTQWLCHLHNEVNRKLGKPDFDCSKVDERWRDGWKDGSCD
CASP6 VEID inh – inhibitors of human caspase-6; purified caspase-6, Z-VEID-R110 cleavage fluorescence; 350,000 compounds, 0.53% hits; inhibition, % at 12.5 µM;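 active = mean inhibition across replicates at least about 35%, with every replicate also reaching that limit, limit read from the data; inconclusive = only one of the two criteria met; inactive = neither criterion met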;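 note: 0% = median of neutral control wells and 100% = no fluorescence left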
Target sequence (P55212 24-179 limits assumed): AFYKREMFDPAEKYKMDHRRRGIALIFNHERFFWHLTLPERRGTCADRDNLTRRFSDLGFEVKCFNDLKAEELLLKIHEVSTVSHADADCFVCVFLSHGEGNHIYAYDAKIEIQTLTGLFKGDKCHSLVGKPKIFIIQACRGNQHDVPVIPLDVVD
Target sequence (P55212 194-293 limits assumed): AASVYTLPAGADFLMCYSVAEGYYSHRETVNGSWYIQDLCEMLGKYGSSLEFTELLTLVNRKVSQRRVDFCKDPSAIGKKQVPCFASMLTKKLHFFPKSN
CDK5 inh – blocks human CDK5/p35 kinase activity; Q00535+Q15078; Recombinant CDK5/p35, ADP-Glo luminescence, 60 min; inhibition, % at 10 µM; 330,000 compounds, 0.01% hits; AID 488839;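 active = highest replicate inhibition of at least 50% and at least 75% of replicates reaching 50%; inconclusive = only one of the two criteria met; inactive = both criteria failed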;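 note: plate controls were DMSO neutral control for no effect and GW8510 at 10 µM for full effect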
SUMO Mot1 rescue – blocks SUMOylation pathway, rescuing yeast Mot1-301 growth; 320,000 compounds, 1% hits; growth rescue, % at 18.8 µM; S. cerevisiae Mot1-301 growth rescue, ATP luminescence, 38.5C; percent above DMSO median, 100 means doubled;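 active = every valid replicate shows activation above 250% relative to neutral control wells; inactive = the rest, any valid replicate at or below 250%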;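 note: OY570 slx delta 5 strain wells were the positive control but not used for scaling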
An asterisk follows results filed as active. Rows were chosen to be rich in hits. Some 3.9% of all compounds tested hit in one or more screens of this group.

How did CCCN1[C@H](C(=O)N(C)C)[C@@H](CO)[C@@H]2Cn3c(ccc(C4=CCCCC4)c3=O)[C@@H]21 do in these assays?
CASP6 VEID inh: -1

What do the screens show for `O=C(O)[C@H]1CCCN1S(=O)(=O)c1cccc2cccnc12`?
N-glyco inh: 0; CASP6 VEID inh: 2; CDK5 inh: -1; SUMO Mot1 rescue: 8

Results for COc1ccc(CN(C)C[C@@H]2OCCCC[C@H](C)Oc3ccc(NC(=O)CCCN(C)C)cc3C(=O)N([C@H](C)CO)C[C@@H]2C)cc1 ?
CASP6 VEID inh: 1

What do the screens show for `Cn1c(=O)cc(OCCCC(=O)NC2CCCC2)c2ccccc21`?
NSD2 inh: -2; N-glyco inh: 45*; ALR inh: -11; CDK5 inh: 0; SUMO Mot1 rescue: -3

What do the screens show for `CN(C)C(=O)c1cccc(-c2ccc([C@@H]3[C@@H](C#N)N(C(=O)C4CCCC4)[C@H]3CO)cc2)c1`?
CASP6 VEID inh: -1

How did CCOC(=O)N1CCN(c2ccc(O)cc2)CC1 do in these assays?
NSD2 inh: -8; N-glyco inh: -1; ALR inh: 99*; CDK5 inh: -1; SUMO Mot1 rescue: 0

What do the screens show for `CCC(=O)Nc1ccc2c(c1)OC[C@@H](C)N(C(=O)C1CCC1)C[C@H](C)[C@H](OC)CN(C)C2=O`?
CASP6 VEID inh: 0

How did CCOC(=O)C(=O)N/N=C/c1ccco1 do in these assays?
NSD2 inh: 4; N-glyco inh: -1; ALR inh: 7; CASP6 VEID inh: 36*; CDK5 inh: -2; SUMO Mot1 rescue: 22

What do the screens show for `O=C(NCc1ccccn1)[C@@H]1[C@@H](CO)[C@@H]2Cn3c(cccc3=O)[C@@H]2N1CCc1ccccc1`?
CASP6 VEID inh: -2

Results for O=C(c1ccc2nccnc2c1)N1CCCC(Nc2ccc(F)c(F)c2)C1 (configuration not stated) ?
NSD2 inh: 1; ALR inh: 2; CASP6 VEID inh: 2; CDK5 inh: 0; SUMO Mot1 rescue: -3

What do the screens show for `COc1ccc(NC2CCCN(C(=O)c3cccnc3SC)C2)cc1OC` (configuration not stated)?
NSD2 inh: 0; N-glyco inh: 1; ALR inh: 100*; CASP6 VEID inh: 2; CDK5 inh: 2; SUMO Mot1 rescue: -2

What do the screens show for `O=C1c2ccc(Oc3ccc([N+](=O)[O-])cc3)cc2C(=O)N1c1ccncc1`?
NSD2 inh: 10; N-glyco inh: 1; ALR inh: -13; CASP6 VEID inh: 1; CDK5 inh: 0; SUMO Mot1 rescue: -6

How did CCOC(=O)C[C@H]1c2cc(F)ccc2S(=O)(=O)N1c1ccccc1 do in these assays?
N-glyco inh: -1; ALR inh: 4; CASP6 VEID inh: -4; CDK5 inh: 0; SUMO Mot1 rescue: -10

What do the screens show for `COc1ccc(OC)c(/C(C)=N/Nc2ccc(C(=O)O)cc2)c1`?
NSD2 inh: 5; N-glyco inh: 1; ALR inh: 99*; CASP6 VEID inh: 4; CDK5 inh: -2; SUMO Mot1 rescue: -7

What do the screens show for `COc1cc(-c2cc(-c3ccc(O)cc3)nc(N)c2C#N)ccc1O`?
NSD2 inh: -10; N-glyco inh: inconclusive; ALR inh: 97*; CASP6 VEID inh: -1; CDK5 inh: 4; SUMO Mot1 rescue: 13

Results for Cc1ccc(S(=O)(=O)N[C@H]2CC[C@@H](CCNC(=O)C3CCC3)O[C@H]2CO)cc1 ?
CASP6 VEID inh: 0

How did CC(=O)NC1C(=O)N(CCN2CCOCC2)c2ccc(Cl)cc21 (configuration not stated) do in these assays?
NSD2 inh: -3; N-glyco inh: 3; ALR inh: -19; CASP6 VEID inh: 40*; CDK5 inh: 1; SUMO Mot1 rescue: -11

How did COC(=O)CSc1nc2ccc(NC(C)=O)cc2s1 do in these assays?
NSD2 inh: -1; N-glyco inh: 1; ALR inh: -5; CDK5 inh: -6; SUMO Mot1 rescue: 4

What do the screens show for `CO[C@H]1CN(C)C(=O)c2ccc(NS(=O)(=O)c3cn(C)cn3)cc2OC[C@@H](C)N(CC2CC2)C[C@@H]1C`?
CASP6 VEID inh: -2

Results for CCC(=O)N(C)C[C@@H]1Oc2ncc(-c3ccc(F)cc3)cc2C(=O)N([C@@H](C)CO)C[C@H]1C ?
CASP6 VEID inh: 2

What do the screens show for `COc1ccccc1NC(=O)N[C@H]1CC[C@@H](CC(=O)N[C@H](C)c2ccccc2)O[C@@H]1CO`?
CASP6 VEID inh: 3

What do the screens show for `C[C@@H]1O[C@@H](OC[C@H]2O[C@@H](Oc3cc(O)c4c(=O)cc(-c5ccc(O)c(O)c5)oc4c3)[C@H](O)[C@@H](O)[C@@H]2O)[C@H](O)[C@H](O)[C@H]1O`?
N-glyco inh: 1; ALR inh: 99*; CDK5 inh: -1; SUMO Mot1 rescue: 5

Results for N#C[C@@H]1[C@@H](c2ccccc2C2=CCCCC2)[C@@H](CO)N1C(=O)Cc1ccncc1 ?
CASP6 VEID inh: 0

How did CCCN(C(=O)c1ccc2c(SCC(=O)O)c3c(nc2c1)CCC3)c1cccc(C)c1 do in these assays?
NSD2 inh: 18; N-glyco inh: 2; ALR inh: 59; CASP6 VEID inh: 65*; SUMO Mot1 rescue: 77

How did COc1ccc(N2CCN(Cc3nc(Cc4cccc(F)c4)no3)C(C)C2)cc1 (configuration not stated) do in these assays?
NSD2 inh: 9; N-glyco inh: 1; ALR inh: 98*; CASP6 VEID inh: 0; CDK5 inh: -1; SUMO Mot1 rescue: -25

What do the screens show for `CC(C)CCn1c(=O)c2ccccc2n2c(CCC(=O)NC3CCN(Cc4ccccc4)CC3)nnc12`?
NSD2 inh: 2; N-glyco inh: -2; ALR inh: -7; CASP6 VEID inh: -4; CDK5 inh: 1; SUMO Mot1 rescue: 4

How did CC(=O)Nc1ccc(NC2CCCCC2NS(=O)(=O)c2ccccc2)cc1 (configuration not stated) do in these assays?
NSD2 inh: -1; N-glyco inh: 1; ALR inh: 99*; CASP6 VEID inh: 0; CDK5 inh: 1; SUMO Mot1 rescue: -4

How did COc1ccccc1CNC(=S)Nc1cc(C)ccc1C do in these assays?
NSD2 inh: 6; N-glyco inh: -1; ALR inh: 1; CASP6 VEID inh: 3; CDK5 inh: 0; SUMO Mot1 rescue: 5

What do the screens show for `COc1ccc(-n2ccnc(SCC(=O)NC3CCCCC3)c2=O)cc1`?
NSD2 inh: 2; N-glyco inh: -2; ALR inh: 98*; SUMO Mot1 rescue: 32

How did O=C(CSc1nnc(-c2cccnc2)o1)Nc1nccs1 do in these assays?
NSD2 inh: -3; N-glyco inh: -3; ALR inh: 99*; CASP6 VEID inh: -3; CDK5 inh: 1; SUMO Mot1 rescue: -10

Results for Cc1ccc(S(=O)(=O)N(CC(=O)O)Cc2ccco2)cc1 ?
NSD2 inh: 9; N-glyco inh: 4; ALR inh: 1; CASP6 VEID inh: 63*; CDK5 inh: 2; SUMO Mot1 rescue: -3

What do the screens show for `CC(=O)NC(=S)Nc1ccccc1N1CCCCC1`?
NSD2 inh: 9; N-glyco inh: 2; ALR inh: 20; CDK5 inh: 0; SUMO Mot1 rescue: 15
